From PubChem BioAssay (NCI)
Compounds without any hit were thinned out: in the full panel of roughly 83,000, 20% have a hit.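 Note: values are percent growth. 100 is the growth of untreated cells, values between 100 and 0 indicate rising inhibition; between -100 and 0 indicates cell death.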 The source made the active and inactive calls. Rule for the calls: active = growth percent below 10; inactive = the rest.

Experiments:
Assay in all cases: NCI-60 one-dose screen, 48 h (100 = growth as untreated, 0 = no growth, -100 = all killed)
Details in all cases: 10 µM
RPMI-8226 leukemia = tested on: RPMI-8226 leukemia
OVCAR-8 ovarian = tested on: OVCAR-8 ovarian
OVCAR-5 ovarian = tested on: OVCAR-5 ovarian
OVCAR-4 ovarian = tested on: OVCAR-4 ovarian
SK-OV-3 ovarian = tested on: SK-OV-3 ovarian
IGROV1 ovarian = tested on: IGROV1 ovarian
OVCAR-3 ovarian = tested on: OVCAR-3 ovarian
HS 578T breast = tested on: HS 578T breast
NCI/ADR-RES ovarian = tested on: NCI/ADR-RES ovarian
T-47D breast = tested on: T-47D breast
BT-549 breast = tested on: BT-549 breast
MDA-MB-435 melanoma = tested on: MDA-MB-435 melanoma
SW-620 colon = tested on: SW-620 colon
MCF7 breast = tested on: MCF7 breast
HCT-116 colon = tested on: HCT-116 colon
HCC-2998 colon = tested on: HCC-2998 colon
KM12 colon = tested on: KM12 colon

Measured: growth

Cc1cc2c(C)c3cc(C)c(N)cc3nc2cc1N
active: RPMI-8226 leukemia 0.782% | OVCAR-8 ovarian -6.68% | OVCAR-4 ovarian -2.48% | IGROV1 ovarian -1.9% | T-47D breast -2.32% | SW-620 colon 4.58% | MCF7 breast -4.55% | HCT-116 colon -9.81% | KM12 colon 9.44%
inactive: OVCAR-5 ovarian 12.3% | SK-OV-3 ovarian 13.3% | OVCAR-3 ovarian 14.9% | HS 578T breast 15.6% | NCI/ADR-RES ovarian 69.2% | BT-549 breast 57.8% | MDA-MB-435 melanoma 12% | HCC-2998 colon 28.3%

CN(C)c1ccc(/C=C/C=N/NC(=O)c2cc(O)c(O)c(O)c2)cc1
inactive: RPMI-8226 leukemia 99.9% | OVCAR-8 ovarian 89.3% | OVCAR-5 ovarian 102% | OVCAR-4 ovarian 67.8% | SK-OV-3 ovarian 99.3% | IGROV1 ovarian 100% | OVCAR-3 ovarian 90.9% | HS 578T breast 100% | NCI/ADR-RES ovarian 102% | T-47D breast 25.3% | BT-549 breast 89.7% | MDA-MB-435 melanoma 96.7% | SW-620 colon 43.4% | MCF7 breast 87.8% | HCT-116 colon 52.7% | HCC-2998 colon 109% | KM12 colon 104%

O=C1Nc2ccc(Cl)cc2/C1=C\c1c(-c2ccc(Cl)cc2)nc2sc(C3CC3)nn12
active: OVCAR-4 ovarian 9.28% | HS 578T breast 7.42%
inactive: RPMI-8226 leukemia 69.5% | OVCAR-8 ovarian 26.5% | OVCAR-5 ovarian 77.8% | SK-OV-3 ovarian 39.2% | IGROV1 ovarian 71.5% | OVCAR-3 ovarian 63.9% | NCI/ADR-RES ovarian 45% | T-47D breast 50.7% | BT-549 breast 65.3% | MDA-MB-435 melanoma 77% | SW-620 colon 80.8% | MCF7 breast 60.7% | HCT-116 colon 41.4% | HCC-2998 colon 83.7% | KM12 colon 82.7%

CCN(CC)CCCC(C)Nc1nc(-c2ccc(OC)cc2)nc2cc(Cl)ccc12 (stereo not drawn)
inactive: RPMI-8226 leukemia 55.2% | OVCAR-8 ovarian 76.1% | OVCAR-5 ovarian 65.8% | OVCAR-4 ovarian 68.7% | SK-OV-3 ovarian 91.4% | IGROV1 ovarian 44.3% | OVCAR-3 ovarian 69.6% | HS 578T breast 70.4% | NCI/ADR-RES ovarian 71.3% | T-47D breast 60.2% | BT-549 breast 75.6% | MDA-MB-435 melanoma 35% | SW-620 colon 80.9% | MCF7 breast 44.6% | HCT-116 colon 47.1% | HCC-2998 colon 54.1% | KM12 colon 66.3%

Cc1cc(=O)n2nnc3c4ccccc4ccc3n12
inactive: OVCAR-8 ovarian 27.3% | OVCAR-5 ovarian 88.5% | OVCAR-4 ovarian 49.3% | SK-OV-3 ovarian 53.6% | IGROV1 ovarian 61.8% | OVCAR-3 ovarian 40.4% | HS 578T breast 104% | NCI/ADR-RES ovarian 68.4% | T-47D breast 47.6% | BT-549 breast 72.8% | MDA-MB-435 melanoma 104% | MCF7 breast 45% | HCC-2998 colon 105% | KM12 colon 91.2%
active: RPMI-8226 leukemia 8.01% | SW-620 colon -62% | HCT-116 colon 8.71%

COc1cc(C(=O)N2CCN(c3ccccc3OC)CC2)c(N)cc1OCCCN1CCN(c2ccccc2OC)CC1
inactive: RPMI-8226 leukemia 56.4% | OVCAR-8 ovarian 101% | OVCAR-5 ovarian 81.6% | OVCAR-4 ovarian 77.7% | SK-OV-3 ovarian 75.4% | IGROV1 ovarian 77.6% | OVCAR-3 ovarian 77.7% | HS 578T breast 99% | NCI/ADR-RES ovarian 80.1% | T-47D breast 50.9% | BT-549 breast 94.4% | MDA-MB-435 melanoma 101% | SW-620 colon 90.6% | MCF7 breast 96% | HCT-116 colon 81.9% | HCC-2998 colon 101% | KM12 colon 88.4%

O=c1cc(-c2ccccc2)[nH]n1-c1nc2ccccc2[nH]1
inactive: RPMI-8226 leukemia 40.2% | OVCAR-8 ovarian 35% | OVCAR-5 ovarian 98.6% | OVCAR-4 ovarian 25.3% | SK-OV-3 ovarian 75.7% | IGROV1 ovarian 38.9% | OVCAR-3 ovarian 60.9% | HS 578T breast 69.5% | NCI/ADR-RES ovarian 29.1% | T-47D breast 62% | BT-549 breast 75.8% | MDA-MB-435 melanoma 51.1% | SW-620 colon 31.6% | MCF7 breast 42.7% | HCT-116 colon 32.1% | HCC-2998 colon 59.3% | KM12 colon 38%

Cn1c([N+](=O)[O-])cnc1/C=C1\Oc2ccccc2C1=O
active: RPMI-8226 leukemia -7.1% | OVCAR-8 ovarian -26% | OVCAR-5 ovarian 0.959% | SK-OV-3 ovarian -15.9% | IGROV1 ovarian -29.5% | OVCAR-3 ovarian -21% | HS 578T breast -21.8% | NCI/ADR-RES ovarian -5.9% | BT-549 breast -28.6% | MDA-MB-435 melanoma -86.8% | SW-620 colon -36.3% | MCF7 breast 1.82% | HCT-116 colon 1.88% | HCC-2998 colon -73.6% | KM12 colon -17.4%
inactive: OVCAR-4 ovarian 10.5% | T-47D breast 87.3%

Cn1c([N+](=O)[O-])cnc1/C=C1\Oc2cc(Cl)ccc2C1=O
inactive: RPMI-8226 leukemia 11.7% | OVCAR-5 ovarian 29.1% | OVCAR-4 ovarian 55% | T-47D breast 86.6% | MCF7 breast 19%
active: OVCAR-8 ovarian -13.3% | SK-OV-3 ovarian -7.2% | IGROV1 ovarian -22% | OVCAR-3 ovarian -33.3% | HS 578T breast -2.19% | NCI/ADR-RES ovarian -0.2% | BT-549 breast -32.6% | MDA-MB-435 melanoma -78% | SW-620 colon -47.3% | HCT-116 colon 3.24% | HCC-2998 colon 4.36% | KM12 colon 1.65%
